This note sets out measurements from PubChem BioAssay (NCI).

This is part of a sample that, as a whole, favours compounds with a hit. Of some 83,000 tested, about 20% had one in any assay.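 Percent growth is the endpoint: 0 to 100 indicates growth inhibition (40 means 60% inhibition), 0 means no net growth, and negative values indicate cell death.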 Unmarked numbers belong to inactive results. Active and inactive are the calls of the source. How the source made its calls: active means growth percent below 10; inactive means the rest.

This assay has as its system HL-60(TB) leukemia. As to the kind of experiment: NCI-60 one-dose screen, 48 h (100 = growth as untreated, 0 = no growth, -100 = all killed). To be noted: 10 µM unless noted.
For `COc1cc2c(c(OC)c1OC)CCC(c1cccc(C(=O)Nc3cccc(Br)c3)c1)O2` (stereo not drawn), the growth is 101%.
Regarding `COc1ccc(C(=O)c2nc3ccccc3n2CC(=O)c2ccc(Cl)cc2)cc1`, the growth is -13.2% (active).
Take `COC(=O)CCC1=C(C)C2=NC1=CC1=NC(=CC3=NC(=Cc4[nH]c(/c(=C(/C)O)c4C)=C2)C(C(C)=O)=C3C)C(C)=C1CCC(=O)OC`: the growth is 78.2%.
For the molecule `C=CCn1c(SCC(=O)NCc2cc(C)c(O)c(C)c2)nc2ccc(Cl)cc2c1=O`, the growth was 94.4%.
Consider `CCCCN(CCCC)CCCOC(=O)c1ccc(N)cc1`, for which the growth is 76.4%.
In the case of `CCOC(=O)Nc1ccc(-c2nc(-c3cccc(OCCN4CCOCC4)c3)c(-c3ccnc(Br)c3)[nH]2)cc1`, the growth was -23.2% (active).
Consider `COc1ccc(-c2nnc(SC/C(=N\O)c3ccccc3)o2)cc1`, for which the growth was 86.8%.
As to `OCCNCCCOc1ccc2ncnc(Nc3ccc(Oc4cccc(C(F)(F)F)c4)c(Cl)c3)c2c1`, the growth is -31.3% (active).
With `CC(=O)Nc1ccc(CC[C@H]2CCC/C=C/[C@@H]3C[C@H](O)C[C@H]3[C@H](O)/C=C/C(=O)O2)cc1`, the growth was -9.6% (active).
Regarding `COc1ccc(-c2cc(NC(=O)Nc3ccc(O)cc3)no2)cc1`, the growth was 26.4%.
Take `O=C(C(=O)N1CCOCC1)c1cn(CCCn2cc(C(=O)C(=O)N3CCOCC3)c3ccccc32)c2ccccc12`: the growth was 91.9%.
The same measure for `COc1ccc(-c2nc3sc(-c4ccc(OC)cc4)c(-c4ccc(OC)cc4)n3c2/C=C/c2ccc(C(C)C)cc2)cc1`: 97%; for `CC(C)C1=C(O)C2=C(C(=O)C1=O)[C@@]1(C)CCCC(C)(C)[C@@H]1CC2`: 56.4%.
